In PubChem BioAssay AID1159580 (chemical genetic matrix, 2015):
Several values for one entry are separate records, joined by “and”; a condition that tells them apart may be missing. Equal values may be shown once. In all, about 5,500 compounds went through this assay and about 2,000 (36%) were called active. About 18% were inconclusive and are not listed. Cut-off read from the data, not from the text of the source: active = normalized growth mostly below about 0.91 (no sharp cut-off); inconclusive = no clear call, values can overlap the other calls; inactive = mostly above about 0.92. The list shows a part of the results.

Experiment: chemical genetic growth profiling, strain panel (AID 1159580);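 note: tested at 20 µM; growth read once vehicle control cultures reached saturation at 30 °C; 1 = growth at the plate median or of vehicle wells; lower values mean less growth of the strain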
Settings: S. cerevisiae deletion strains, growth OD

Measured: normalized growth

c1ccc2c(CC3=NCCN3)cccc2c1
inactive: locus YAL013W, strain DEP1, stronger effect = lower value 1.01 | locus YAL021C, strain ccr4, stronger effect = lower value 0.944 | locus YAL026C, strain drs2, stronger effect = lower value 0.982 | locus YAL030W, strain snc1, stronger effect = lower value 0.986 | locus YBL061C, strain skt5, stronger effect = lower value 0.985 | locus YBR009C, strain hhf1, stronger effect = lower value 0.987 | locus YBR021W, strain FUR4, stronger effect = lower value 0.999 | locus YBR023C, strain chs3, stronger effect = lower value 0.984 | locus YBR171W, strain sec66, stronger effect = lower value 0.976 | locus YBR229C, strain ROT2, stronger effect = lower value 1.01 | locus YBR231C, strain swc5, stronger effect = lower value 0.985 | locus YBR279W, strain paf1, stronger effect = lower value 0.99 | locus YCL011C, strain gbp2, stronger effect = lower value 0.97 | locus YCL016C, strain dcc1, stronger effect = lower value 0.996 | locus YCL029C, strain bik1, stronger effect = lower value 1.03 | locus YCL061C, strain MRC1, stronger effect = lower value 0.981 | locus YCL069W, strain vba3, stronger effect = lower value 0.955 | locus YCR088W, strain abp1, stronger effect = lower value 0.98 | locus YDL005C, strain med2, stronger effect = lower value 0.962 | locus YDL035C, strain GPR1, stronger effect = lower value 1.01 | locus YDL040C, strain nat1, stronger effect = lower value 0.971 | locus YDL074C, strain BRE1, stronger effect = lower value 1.01 | locus YDL101C, strain DUN1, stronger effect = lower value 1.01 | locus YDL134C, strain PPH21, stronger effect = lower value 1.01 | locus YDL185W, strain tfp1, stronger effect = lower value 1.01 | locus YDL192W, strain arf1, stronger effect = lower value 1.02 | locus YDR001C, strain nth1, stronger effect = lower value 0.99 | locus YDR069C, strain doa4, stronger effect = lower value 0.947 | locus YDR101C, strain arx1, stronger effect = lower value 1.02 | locus YDR137W, strain rgp1, stronger effect = lower value 0.985 | locus YDR150W, strain NUM1, stronger effect = lower value 1.01 | locus YDR159W, strain sac3, stronger effect = lower value 0.958 | locus YDR162C, strain NBP2, stronger effect = lower value 1 | locus YDR195W, strain ref2 0.96 | locus YDR297W, strain sur2, stronger effect = lower value 0.975 | locus YDR318W, strain mcm21, stronger effect = lower value 1.02 | locus YDR334W, strain swr1, stronger effect = lower value 0.958 | locus YDR335W, strain msn5, stronger effect = lower value 0.981 | locus YDR388W, stronger effect = lower value 1.02 | locus YDR392W, strain spt3, stronger effect = lower value 0.863 | locus YDR502C, strain sam2, stronger effect = lower value 1.02 | locus YEL003W, strain gim4, stronger effect = lower value 0.945 | locus YEL037C, strain rad23, stronger effect = lower value 0.964 | locus YEL061C, strain CIN8 (second series), stronger effect = lower value 0.965 | locus YEL061C, strain CIN8, stronger effect = lower value 1.01 | locus YER015W, strain faa2, stronger effect = lower value 0.959 | locus YER016W, strain bim1, stronger effect = lower value 0.979 | locus YER110C, stronger effect = lower value 1.02 | locus YER111C, strain swi4, stronger effect = lower value 0.968 | locus YER155C, strain BEM2 (second series), stronger effect = lower value 0.98 | locus YER155C, strain BEM2, stronger effect = lower value 1 | locus YER167W, strain BCK2, stronger effect = lower value 1.02 | locus YFR010W, strain ubp6, stronger effect = lower value 0.96 | locus YGL078C, strain dbp3, stronger effect = lower value 1.02 | locus YGL086W, strain mad1, stronger effect = lower value 1.01 | locus YGL167C, strain pmr1, stronger effect = lower value 0.98 | locus YGL173C, strain kem1, stronger effect = lower value 0.976 | locus YGL227W, strain vid30, stronger effect = lower value 0.975 | locus YGL240W, strain doc1, stronger effect = lower value 0.98 | locus YGL248W, strain PDE1, stronger effect = lower value 1.01 | locus YGL253W, strain hxk2, stronger effect = lower value 0.98 | locus YGR078C, strain PAC10, stronger effect = lower value 1.01 | locus YGR135W, strain pre9, stronger effect = lower value 1.02 | locus YGR229C, strain SMI1, stronger effect = lower value 1.01 | locus YGR252W, strain gcn5, stronger effect = lower value 0.984 | locus YHR013C, strain ard1, stronger effect = lower value 0.901 | locus YHR027C, strain rpn1, stronger effect = lower value 0.972 | locus YHR030C, strain SLT2, stronger effect = lower value 1.01 and 0.973 | locus YHR079C, strain IRE1 (second series), stronger effect = lower value 1.02 | locus YHR079C, strain IRE1, stronger effect = lower value 0.961 | locus YHR094C, strain hxt1, stronger effect = lower value 1.01 | locus YHR129C, strain ARP1, stronger effect = lower value 1 | locus YHR142W, strain chs7, stronger effect = lower value 0.978 | locus YHR200W, strain rpn10, stronger effect = lower value 1.02 | locus YIL066C, strain RNR3, stronger effect = lower value 1.01 | locus YIL073C, strain SPO22, stronger effect = lower value 1.06 | locus YIL125W, strain kgd1, stronger effect = lower value 1.01 | locus YIR030C, strain dcg1, stronger effect = lower value 1.03 | locus YJL092W, strain hpr5, stronger effect = lower value 0.968 | locus YJL095W, strain BCK1 (second series), stronger effect = lower value 0.987 | locus YJL095W, strain BCK1, stronger effect = lower value 1.01 and 1 | locus YJL115W, strain asf1, stronger effect = lower value 0.976 | locus YJL129C, strain trk1, stronger effect = lower value 0.921 | locus YJL134W, strain LCB3, stronger effect = lower value 1.01 | locus YJL154C, strain vps35, stronger effect = lower value 0.972 | locus YJL164C, strain tpk1, stronger effect = lower value 0.978 | locus YJL166W, strain qcr8, stronger effect = lower value 0.968 | locus YJL168C, strain set2, stronger effect = lower value 1.02 | locus YJL187C, strain SWE1 (second series), stronger effect = lower value 1.01 | locus YJL187C, strain SWE1, stronger effect = lower value 0.976 | locus YJR043C, strain POL32, stronger effect = lower value 1.01 | locus YJR066W, strain TOR1, stronger effect = lower value 0.928
